pAkt inh = inhibitors of Akt phosphorylation; Neuro2A IGF-stimulated pAkt S473 HTRF, 20 min; hits give low values; activity change, % for hits at 50 µM; actives 0.32% (n = 360,000); AID 651550; in the data active = activity change below about -80%; inconclusive = mostly about -51% to -80%; note: % is set by controls: 0 for no effect and ±100 for the full control effect
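Neuro2A cells in DMEM with 0.5% FBS, overnight at 37 deg C, given compound at single 50 µM final, then IGF (6 nM final) for 20 min at 37 deg C. Lysed; phospho-Akt Ser473 by HTRF after 24 h, 665/615 ratio.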
TDP-43 yeast inh = rescues yeast growth from TDP-43 toxicity. actives 1.8% (n = 410,000). Potency, µM (top dose mostly 46.1 µM), without a hit: at the highest dose growth rescue (activation), most hits filed as activators. TDP-43 expressing yeast growth rescue, BacTiter-Glo, 24 h; note: potency is the fitted concentration of half-maximal effect; % of control where 0% means no effect; nearly all actives have a fitted effect of over 50% in size
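Cell-based yeast growth screen: TDP-43 expression induced in galactose, inoculum OD600=0.02 after raffinose pregrowth to mid-log. Read-out BacTiter-Glo luminescence at 24 hr, 30 deg C; inhibition of toxicity seen as signal increase.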
Mito fusion yeast = mitochondrial division inhibition or fusion activation; S. cerevisiae fusion-defective mutant growth rescue, CellTiterGlo 48 h; actives 0.23% (n = 320,000); AID 485298; Potency, µM (top dose mostly 46.1 µM), for inactives: top-dose growth rescue (activation), usual class: activators; note: potency is the fitted concentration of half-maximal effect; % of control where 0% means no effect; nearly all actives have a fitted effect of over 45% in size
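Growth-rescue viability read-out: after 48 h at the non-permissive 37C in glycerol/ethanol YPEG, yeast mitochondrial fusion mutants are measured by CellTiterGlo luminescence; compounds (23 nl pinned per well) restoring growth score as division inhibitors or fusion activators.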
aSyn yeast inh = alpha-synuclein toxicity inhibition in yeast; Potency, µM (highest dose often 46.1 µM), inactives show at the highest dose growth rescue (activation), actives largely listed as activators; actives 0.14% (n = 370,000); Yeast expressing alpha-synuclein, growth rescue, BacTiter-Glo, 24 h; AID 652106; note: potency is the fitted concentration of half-maximal effect; % of control where 0% means no effect; nearly all actives have a fitted effect of over 65% in size
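Galactose-induced alpha-syn yeast (OD600=0.02, raffinose-pregrown) + pinned cpd, 24 hr, 30 deg C; growth by BacTiter-Glo luminescence. Growth restoration scores as activation.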
Apoferritin bind = binds horse apoferritin like a general anesthetic | P02791 | apoferritin/1-aminoanthracene competitive binding, fluorescence | Potency, µM (top dose mostly 77.5 µM), for inactives: top-dose activity change, negative = displacement, hits mostly inhibitors | actives 0.074% (n = 350,000) | AID 485281; note: potency is the fitted concentration of half-maximal effect; % is set by controls: 0 for no effect and ±100 for the full control effect; nearly all actives have a fitted effect of over 20% in size
Target sequence (P02791 2-175 limits assumed): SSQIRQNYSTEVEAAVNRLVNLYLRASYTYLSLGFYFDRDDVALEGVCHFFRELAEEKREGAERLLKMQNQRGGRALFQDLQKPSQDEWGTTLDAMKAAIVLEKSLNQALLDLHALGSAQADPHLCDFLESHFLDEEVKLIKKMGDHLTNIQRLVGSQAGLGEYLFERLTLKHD
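Probe: 1-aminoanthracene (50% saturated, PBS). Protein: horse-spleen apoferritin, 10 uM. Incubation: 10 min, room temperature. Detection: 380 nm excitation, 535 nm emission. Analysis: normalized response, four-parameter Hill.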
CCT chaperon mod = modulators of cytosolic chaperonin (CCT/TRiC) activity. AID 651819. purified chaperonin ATPase assay, HTRF ADP detection, 30 min. actives 0.3% (n = 360,000). activity change, % (test concentration not listed), hits read low; in the data active = activity change below about -30%; note: % is set by controls: 0 for no effect and ±100 for the full control effect
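Nucleotide hydrolysis assay: TRiC at 20–40 nM final (set by batch activity) with 10 uM ATP, 30 min at 37 °C, in presence of 76 uM compound. Detection by competitive ADP HTRF, 30 min ambient.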
Active calls of the source: *; i = inactive; u = inconclusive; x = not tested or not shown. This is a sample that favours compounds with a hit; in the whole collection about 2.5% have one here. Unless noted, calls come from the whole dose curve; as a rule, active = well fitted curve in the direction sought with a large enough effect; inconclusive = small, poorly fitted or top-dose-only effect, or another doubt; inactive = no such curve, though single readings can be large; an effect the other way counts as inactive or inconclusive.

SMILES | pAkt inh | TDP-43 yeast inh | Mito fusion yeast | aSyn yeast inh | Apoferritin bind | CCT chaperon mod
Cc1ccnc(NC(=O)CN(C)S(=O)(=O)c2cccc3nsnc23)c1 | i | -1% | 3% | -8% | -14% | 1
O=S(=O)(c1ccc(F)cc1)N1CCN(c2nc(-c3cccc(Br)c3)nc3ccccc23)CC1 | x | x | x | 15% | x | x
Nc1ncnc2c1ncn2Cc1ccccc1 | i | 9% | 4% | 1% | -2% | -3
CCOC(=O)c1nc(N2CCN(C(=O)OCC)CC2)c2c3c(sc2n1)CCCC3 | i | -14% | 3% | 16µM* | -9% | -1
COc1ccc(CCNC(=O)CCN2C(=O)COc3ccccc32)cc1OC | i | 8% | -1% | 0% | -1% | -5
Cc1ccc(F)cc1NC(=O)c1c(-c2ccccc2)noc1C | i | 20µM* | 0% | 0% | -13% | -2
O=C(c1cc2ccccc2[nH]1)c1cc2cc(O)ccc2[nH]1 | x | x | x | -3% | x | x
CCc1ccc(CN(Cc2ccco2)C(=O)COc2ccc(Cl)cc2C)cc1 | x | 9% | x | x | 111% | x
Nc1c(Cl)c(Cl)nc(C(=O)OCC(=O)N2CCCC2=O)c1Cl | i | 8% | -2% | -2% | x | -1
COC(=O)c1cc(NC(=O)CSc2nc(C)cc(=O)[nH]2)cc(C(=O)OC)c1 | -106%* | -12% | -6% | 0% | 6% | -2
CCOC(=O)c1cnn(-c2ccccn2)c1N | i | u | -8% | -6% | -12% | -2
CCCCCCC(=O)N1C/C=C\C(c2ccc(OC)cc2)N(Cc2ccc(F)cc2)C(=O)C1 (centres undefined) | i | 28µM* | 31% | 8% | 49% | 1
CCCCC1S/C(=N/N=C/c2ccco2)NC1=O (centres undefined) | i | -7% | 5% | -9% | 4% | -42*
CCCCOc1ccccc1CC1C(=O)Nc2ccc(Br)cc21 (centres undefined) | x | x | x | x | -8% | x
Cc1ccc(-c2cc(-c3ccccc3Cl)c(C#N)c(N)n2)o1 | i | u | u | 4% | 3% | 1
COCCn1nnnc1C(c1cc2cccc(C)c2[nH]c1=O)N1CCN(c2ccccc2F)CC1 (centres undefined) | -90%* | 2% | -1% | -2% | -8% | 2
COC(=O)[C@H]1C[C@H]2CC[C@H](O)C[C@H]2N1Cc1c(F)cccc1Cl | x | x | x | x | -20% | x
COc1ccc(-c2nnc(SCC(=O)OC3CCCCC3)o2)cc1OC | -117%* | 15% | 0% | 3% | u | -1
O=C(O)c1cncc(C#Cc2ccccc2)c1 | i | 21% | 18% | 12% | -4% | 0
O=C(CN1CCCN(Cc2ccccc2Cl)S1(=O)=O)NCc1ccccc1 | x | 14% | x | x | 0% | x
CCN1CCN(C(=O)c2cnn(-c3cccc(C)c3)c2C2CCN(C(=O)OC(C)(C)C)CC2)CC1 | x | -14% | x | x | -5% | x
c1ccc(-c2ncnc3ccccc23)cc1 | i | 13µM* | x | -3% | x | -1
O=C(NCc1ccc(F)c(F)c1)c1ccc(-c2ccc(F)c(F)c2)c2ccoc12 | i | 4% | x | -2% | x | -1
COc1ccccc1NC(=O)c1c(C)cc(C)nc1SCC(=O)Nc1ccc(C)cc1 | x | 18µM* | x | x | 0% | x
CCCCN(CCCC)C(=S)N/N=C/c1c(C)[nH]n(-c2ccccc2)c1=O | i | 19% | -1% | 22% | -21% | -89*
SMILES | pAkt inh | TDP-43 yeast inh | Mito fusion yeast | aSyn yeast inh | Apoferritin bind | CCT chaperon mod
CCOc1c2c(c(-c3ccc4c(c3)OCO4)c3cc(OC)c(OC)cc13)C(=O)OC2 | x | x | x | -34% | x | x
CN=c1scc(-c2ccc(OC)cc2)n1/N=C(\C)c1cccnc1 | i | 14µM* | 1% | -11% | -1% | 3
CCOC(=S)SCC(=O)Nc1nc(-c2ccccc2)cs1 | i | u | 28% | -13% | -13% | -1
CC1(C)C(=O)NC2=C1C(=O)C(=O)c1ccccc12 | x | x | x | x | -2% | x
C1=C(c2ccccc2)Nc2ncnn2C1c1ccccc1 (centres undefined) | i | 20µM* | x | -3% | x | 1
S=C(NN=Cc1ccccn1)N(Cc1ccccn1)Cc1ccccn1 | i | u | x | u | x | -43*
CC(C)(C)c1cc(NC(=O)COc2ccc(Br)cc2)n(-c2ccccc2)n1 | i | 20µM* | 3% | -3% | -15% | -1
O=C(C[N+]1(CCO)CCOCC1)c1ccc(F)c2ccccc12 | x | x | x | 2% | x | x
CCCN1CNc2c(c(=O)[nH]c(=S)n2CCc2ccc(OCC)c(OCC)c2)C1 | x | x | x | -4% | x | x
CCn1c(SCc2nc(-c3cccs3)no2)nnc1-c1c[nH]c2ccccc12 | i | -15% | -1% | -17% | -5% | -3
CCOc1ccc(N2C(=O)CC(Sc3n[nH]c(-c4ccccc4)n3)C2=O)cc1 (centres undefined) | i | 3.5µM* | -7% | -54% | -6% | 0
Cc1ccc2oc(/N=C(\N)NC(=O)C3CC3)nc2c1 | i | 20µM* | 0% | -28% | -7% | -1
CN(C)C(=O)C12CCC(C)(c3nc4ccccc4nc31)C2(C)C (centres undefined) | i | 13% | 12% | -7% | 4% | -4
COC(=O)c1ccc(N=Nc2ccccc2)cc1 | i | 16µM* | 9% | 1% | -10% | 2
c1csc(-c2nn3cnnc3c3ccccc23)c1 | i | 22µM* | -12% | -1% | -14% | -3
CC(C)c1cccc(C(C)C)c1NS(=O)(=O)c1cccs1 | x | 15% | x | x | -21% | x
CCOc1ccc(C(=O)Nc2ccc(C(=O)OCc3cc(=O)n4c(C)csc4n3)cc2)cc1 | x | u | x | x | 29% | x
Cc1nn(C)c(C)c1S(=O)(=O)N(CC(=O)NCCc1ccc(Cl)cc1)c1ccc(C(C)C)cc1 | x | 9% | x | x | -14% | x
Cc1nc2nc(SCC(=O)NCCc3ccccc3)nn2c(C)c1Cc1c(F)cccc1Cl | x | 22µM* | x | x | -1% | x
Cc1ccc(-c2nc3scc(CCNC(=O)c4cccc(Br)c4)n3n2)cc1 | x | 11µM* | x | x | -4% | x
